Records with an inconclusive call do not appear. Active and inactive are the calls of the source. Calls come from the whole dose curve; as a rule, active = well fitted inhibition curve with a large enough effect; inconclusive = small, poorly fitted or top-dose-only effect; inactive = flat fitted curve, though single readings scatter.
Tests used:
CP269 = experiment: qHTS profiling for inhibitors of Plasmodium falciparum proliferation (AID 504749); note: nearly all actives have a fitted effect of over 60% in size; conditions: P. falciparum in erythrocytes, SYBR Green DNA, 72 h; series mostly up to 28.7 µM
Summary of the method: (§1)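 Infected RBCs, 0.3% parasitemia/2.5% Hct final; cpd 72 h, 37 C, 5% CO2; lysis buffer with saponin/triton/SYBR Green I, o/n RT dark; FI 485/535; norm. to artemisinin (0.29 uM) and DMSO.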

CP286 = experiment: as above; conditions: P. falciparum in erythrocytes, SYBR Green DNA, 72 h; series mostly up to 28.7 µM
Summary of the method: as §1

CP291 = experiment: as above; conditions: P. falciparum in erythrocytes, SYBR Green DNA, 72 h; series mostly up to 28.7 µM
Summary of the method: as §1

CP297 = experiment: as above; conditions: P. falciparum in erythrocytes, SYBR Green DNA, 72 h; series mostly up to 28.7 µM
Summary of the method: as §1

CP305 = experiment: as above; conditions: P. falciparum in erythrocytes, SYBR Green DNA, 72 h; series mostly up to 28.7 µM
Summary of the method: as §1

CP315 = experiment: as above; conditions: P. falciparum in erythrocytes, SYBR Green DNA, 72 h; series mostly up to 28.7 µM
Summary of the method: as §1

CP325 = experiment: as above; conditions: P. falciparum in erythrocytes, SYBR Green DNA, 72 h; series mostly up to 28.7 µM
Summary of the method: as §1

CP329 = experiment: as above; conditions: P. falciparum in erythrocytes, SYBR Green DNA, 72 h; series mostly up to 28.7 µM
Summary of the method: as §1

CP335 = experiment: as above; conditions: P. falciparum in erythrocytes, SYBR Green DNA, 72 h; series mostly up to 28.7 µM
Summary of the method: as §1

DFO2036 = experiment: as above; conditions: P. falciparum in erythrocytes, SYBR Green DNA, 72 h; series mostly up to 28.7 µM
Summary of the method: as §1

DIV14 = experiment: as above; conditions: P. falciparum in erythrocytes, SYBR Green DNA, 72 h; series mostly up to 28.7 µM
Summary of the method: as §1

DIV17 = experiment: as above; conditions: P. falciparum in erythrocytes, SYBR Green DNA, 72 h; series mostly up to 28.7 µM
Summary of the method: as §1

DIV30 = experiment: as above; conditions: P. falciparum in erythrocytes, SYBR Green DNA, 72 h; series mostly up to 28.7 µM
Summary of the method: as §1

Dd2 = experiment: as above; conditions: P. falciparum in erythrocytes, SYBR Green DNA, 72 h; series mostly up to 28.7 µM
Summary of the method: as §1

ECU = experiment: as above; conditions: P. falciparum in erythrocytes, SYBR Green DNA, 72 h; series mostly up to 28.7 µM
Summary of the method: as §1

FAB9 = experiment: as above; conditions: P. falciparum in erythrocytes, SYBR Green DNA, 72 h; series mostly up to 28.7 µM
Summary of the method: as §1

GB4 = experiment: as above; conditions: P. falciparum in erythrocytes, SYBR Green DNA, 72 h; series mostly up to 28.7 µM
Summary of the method: as §1

HB3 = experiment: as above; conditions: P. falciparum in erythrocytes, SYBR Green DNA, 72 h; series mostly up to 28.7 µM
Summary of the method: as §1

ICS = experiment: as above; conditions: P. falciparum in erythrocytes, SYBR Green DNA, 72 h; series mostly up to 28.7 µM
Summary of the method: as §1

JCK = experiment: as above; conditions: P. falciparum in erythrocytes, SYBR Green DNA, 72 h; series mostly up to 28.7 µM
Summary of the method: as §1

N140 = experiment: as above; conditions: P. falciparum in erythrocytes, SYBR Green DNA, 72 h; series mostly up to 28.7 µM
Summary of the method: as §1

P93_24 = experiment: as above; conditions: P. falciparum in erythrocytes, SYBR Green DNA, 72 h; series mostly up to 28.7 µM
Summary of the method: as §1

P94_40 = experiment: as above; conditions: P. falciparum in erythrocytes, SYBR Green DNA, 72 h; series mostly up to 28.7 µM
Summary of the method: as §1

PAD = experiment: as above; conditions: P. falciparum in erythrocytes, SYBR Green DNA, 72 h; series mostly up to 28.7 µM
Summary of the method: as §1

PC15 = experiment: as above; conditions: P. falciparum in erythrocytes, SYBR Green DNA, 72 h; series mostly up to 28.7 µM
Summary of the method: as §1

PC26 = experiment: as above; conditions: P. falciparum in erythrocytes, SYBR Green DNA, 72 h; series mostly up to 28.7 µM
Summary of the method: as §1

PC49 = experiment: as above; conditions: P. falciparum in erythrocytes, SYBR Green DNA, 72 h; series mostly up to 28.7 µM
Summary of the method: as §1

SC27B = experiment: as above; conditions: P. falciparum in erythrocytes, SYBR Green DNA, 72 h; series mostly up to 28.7 µM
Summary of the method: as §1

TAB109 = experiment: as above; conditions: P. falciparum in erythrocytes, SYBR Green DNA, 72 h; series mostly up to 28.7 µM
Summary of the method: as §1

TAB113 = experiment: as above; conditions: P. falciparum in erythrocytes, SYBR Green DNA, 72 h; series mostly up to 28.7 µM
Summary of the method: as §1

TAB165 = experiment: as above; conditions: P. falciparum in erythrocytes, SYBR Green DNA, 72 h; series mostly up to 28.7 µM
Summary of the method: as §1

W2 = experiment: as above; conditions: P. falciparum in erythrocytes, SYBR Green DNA, 72 h; series mostly up to 28.7 µM
Summary of the method: as §1

astro = experiment: Drug repurposing screens with cells derived from glioblastoma tumor samples (AID 1345199); conditions: viability, ATP luminescence, 48 h; series mostly up to 45.9 µM; note: nearly all actives have a fitted effect of over 40% in size
Summary of the method: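 Four patient lines of CD133+ GBM neurospheres were screened at several concentrations; hits were retested in those lines plus three slower-growing GBM lines, using 48-hour treatment and ATP-based viability.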

Measured: Potency
Potency is the fitted concentration of half-maximal effect.

CCCCCCCCCC[N+](C)(C)CCCCCCCCCC
active: CP269 4.78 µM | CP286 2.51 µM | CP291 5.36 µM | CP297 6.75 µM | CP305 5.36 µM | CP315 16.9 µM | CP325 5.36 µM | CP329 6.75 µM | CP335 6.75 µM | DFO2036 5.01 µM | DIV14 3.01 µM | DIV17 3.01 µM | DIV30 8.49 µM | Dd2 8.91 µM | ECU 5.01 µM | FAB9 5.01 µM | GB4 3.38 µM | HB3 7.94 µM | ICS 2 µM | JCK 10 µM | N140 7.08 µM | P93_24 5.01 µM | P94_40 6.31 µM | PAD 8.91 µM | PC15 3.55 µM | PC26 5.36 µM | PC49 10 µM | SC27B 5.01 µM | TAB109 6.31 µM | TAB113 5.01 µM | TAB165 7.08 µM | W2 1.51 µM | astro 4.47 µM

Reference: PubChem BioAssay (NCATS)
